Pf growth 96h: inhibits malaria parasite growth, 96 h. P. falciparum luciferase reporter growth, 96 h. Potency, µM (series often up to 28.7 µM), inactives show at the top dose activity change, negative = inhibition, hits mostly inhibitors. 320,000 compounds, 6.9% hits. AID 504834; further: potency means the concentration at half of the fitted maximal effect; on the % scale 0 is the no-effect control and ±100 the full control effect
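Two parasite generations (96 h, 37 C, 5% CO2) of compound exposure in infected erythrocytes (0.05% parasitemia, 2% hematocrit). Luciferase-reporter P. falciparum; decreased luminescence indicates inhibited growth, aimed at apicoplast-acting delayed death.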
HCV inhibitor: inhibitors of hepatitis C virus infection; Huh7.5.1 HCVcc-Cre infection, luciferase reporter, 44 h; Potency, µM (top dose mostly 41.8 µM), without a hit: top-dose activity change, negative = inhibition, usual class: inhibitors; 340,000 compounds, 3.4% hits; further: potency means the concentration at half of the fitted maximal effect; on the % scale 0 is the no-effect control and ±100 the full control effect
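After 44 h co-culture of compound, cells and HCVcc-Cre (~0.5 moi), substrate is added for 15 min at room temperature and luciferase measured over 15 sec. Cells were seeded at 1,000/well and pre-cultured 4 h.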
Cycloheximide cs: counter-screen for Shiga toxin inhibitors: cycloheximide protein synthesis inhibition; 300,000 compounds, 12% hits; max response, %; cell reporter, cycloheximide protein synthesis inhibition counterscreen; in the data active means max response mostly above about 13%, no sharp cut-off; inactive means mostly below about 14%; further: read at 38.3 µM for the half of the compounds with a filed dose; 0% is about no effect
Pf growth 48h: P. falciparum growth inhibition at 48 hours (one generation). P. falciparum luciferase growth in erythrocytes, 48 h. 310,000 compounds, 5.9% hits. Potency, µM (top dose mostly 28.7 µM), without a hit: top-dose activity change, negative = inhibition, hits mostly inhibitors; further: potency means the concentration at half of the fitted maximal effect; on the % scale 0 is the no-effect control and ±100 the full control effect
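Growth was read as firefly luciferase luminescence after a 48 h, 37 C, 5% CO2 exposure of compounds to reporter-bearing P. falciparum cultures (0.1% parasitemia, 2% hematocrit final) in Albumax-supplemented RPMI 1640.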
Shiga inhibitor: Shiga toxin inhibition; Vero cells, Shiga toxin protein synthesis inhibition reporter; inhibition, % at 38.7 µM; 290,000 compounds, 9.2% hits; in the data active means inhibition mostly above about 28%, no sharp cut-off; inactive means mostly below about 43%; further: 0% is about no effect
HCMV antiviral: inhibitors of human cytomegalovirus. HFF cells, HCMV-luciferase reporter, 72 h; hits give low values. activity change, negative = inhibition, % at 57.5 µM. 410,000 compounds, 4.5% hits. AID 1259415; in the data active means activity change below about -60%; inconclusive means no clear call, values can overlap the other calls; inactive means above about -39%; further: on the % scale 0 is the no-effect control and ±100 the full control effect
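Steps: HFFs plated, 16 h 37C; compounds added; HCMV-luciferase added to MOI 1 PFU/cell; 72 h 37C; OneGlo reagent, 5 min room temperature; luminescence read, normalized to controls.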
Starred values were filed as active, the others as inactive; ? = inconclusive; · = no result given; [ ] = dose if it differs, or a comment. The list is not random: actives were taken first. Their share in the collection is about 21%. Unless noted, the call rests on the fitted dose curve; in most records, active means well fitted inhibition curve with a large enough effect; inconclusive means small, poorly fitted or top-dose-only effect, or another doubt; inactive means no such curve, though single readings can be large or run the other way.

SMILES | Pf growth 96h | HCV inhibitor | Cycloheximide cs | Pf growth 48h | Shiga inhibitor | HCMV antiviral
COc1ccc(C(=O)NC(=S)NC2CCSC2=O)cc1 (stereo not given) | 96% | 1% | 14 | -12% | 27* | -39
O=C(Nc1ccccc1)c1nc[nH]c1C(=O)NCCN(CCNC(=O)c1[nH]cnc1C(=O)Nc1ccccc1)CCNC(=O)c1[nH]cnc1C(=O)Nc1ccccc1 | · | ? | · | · | · | -35
Cc1nn(Cc2ccc(C(=O)N3CCN(C(=O)c4ccco4)CC3)o2)c(C)c1[N+](=O)[O-] | ? | -21% | -1 | ? | -24 | -2
O=C(Nc1nc(-c2ccc(F)cc2)cs1)C1CCN(C(=O)c2ccc(F)cc2)CC1 | 6.6µM* | ? | · | ? | · | -80*
CCCc1ccc2oc(C(=O)NCCCN3CCOCC3)c(C)c2c1 | ? | -9% | 50* | 68% | 67* | 42
S=C(NCCN1CCCCC1)Nc1ccccc1 | 5% | -17% | 0 | 14% | -13 | -28
CSc1ccccc1OCc1cc(C(=O)NCCCn2nc(C)cc2C)no1 | ? | -21% | 4 | -51% | 30 | 110
O=C(NNc1nc(-c2ccccc2)cs1)c1ccccc1 | 2.3µM* | ? | 19 | ? | 40 | -33
CCCS(=O)(=O)N1CCN=C1SCc1cccnc1 | ? | 5% | 12 | ? | 23 | -62*
COc1ccc(CN(C(=O)c2oc3cc(C)c(C)cc3c2C)C2CCS(=O)(=O)C2)cc1OC (stereo not given) | 2.9µM* | -18% | -2 | ? | 1 | 25
Cc1ccc(C(=O)N(CCc2ccccc2)Cc2ccccc2)cc1S(=O)(=O)N1CCOCC1 | · | ? | · | · | · | -13
O=C(CCCCCN1C(=O)c2ccccc2C1=O)Nc1nccs1 | ? | -7% | -3 | ? | 15 | -4
Cc1c(C(=O)N2CCC(Cc3ccccc3)CC2)cccc1[N+](=O)[O-] | 103% | -5% | -5 | 14% | -14 | 18
Cc1cc(/C=C(\C#N)C(=O)NC2CC2)c(C)[nH]1 | 53% | 2% | 68* | 165% | 94* | 119
Cc1ccc(C)c(N2N=C(C(=O)Nc3cccc(S(=O)(=O)N4CCCCC4)c3)CCC2=O)c1 | 4.7µM* | -13% | · | 4.7µM* | · | -10
NC(N)=Nc1nc2ccccc2o1 | 101% | 6% | 18 | 59% | 20 | 19
COc1ccc(NC(=O)c2ccc(C)cc2)cc1 | ? | -11% | 38* | -21% | · | 66
CCN(CC(=O)N1CCN(Cc2ccccc2)CC1)S(=O)(=O)c1ccc(C)cc1 | ? | 5% | 1 | -14% | -3 | -13
CCc1ccc(NC(=O)CCCN2C(=S)NC(C)(C)CC2C)cc1 (stereo not given) | 1.9µM* | -16% | -1 | ? | 28 | -6
Cc1csc(NC(=O)c2cc(C)on2)n1 | 422% | 14% | · | 341% | · | 51
CCCN1CCN(CC(=O)Nc2nc3ccccc3s2)CC1 | 11% | -12% | 13 | -2% | 19 | 59
COC(=O)NC1(C(=O)O)CCCC1 | 1% | 8% | -3 | 13% | -6 | 21
CCN(CC)C(=O)Cn1c(=O)n(Cc2ccc(C(=O)NCCc3ccc(OC)c(OC)c3)cc2)c(=O)c2ccccc21 | · | · | · | · | · | 17
Cc1ccc(NC(=O)CCCN2C(=S)NC(C)(C)CC2C)cc1 (stereo not given) | 0% | 17% | 1 | 3% | -8 | ?
CN1CCN(C(=O)c2ccc3c(c2)N(Cc2ccc(Cl)cc2)C(=O)c2ccccc2S3=O)CC1 (stereo not given) | -19% | -3% | -3 | 10µM* | -18 | 11
SMILES | Pf growth 96h | HCV inhibitor | Cycloheximide cs | Pf growth 48h | Shiga inhibitor | HCMV antiviral
O=C(CSc1nc2sc3c(c2c(=O)[nH]1)CCCC3)Nc1ccccc1F | · | · | · | · | · | -10
COC(=O)/C(=C1/Oc2cc(C)oc(=O)c2S1)C(F)(F)F | ? | 10µM* | 12 | ? | 20 | ?
CCc1ccc(NC(=O)NC2CCCCCCC2)cc1 | ? | 6% | 53* | 109% | 119* | 90
O=C(NCCNc1ccc([N+](=O)[O-])cc1)c1ccccc1Cl | · | · | · | · | · | -13
O=C(c1ccc2c(c1)N(Cc1ccccc1)C(=O)c1ccccc1S2=O)N1CCC(Cc2ccccc2)CC1 (stereo not given) | · | · | · | · | · | -76*
O=c1oc2cc(O)ccc2cc1-c1ccccc1 | 49% | -7% | 38* | 64% | 54* | -39
O=C(c1ccc2c(c1)N(Cc1ccc(F)cc1)C(=O)c1ccccc1S2=O)N1CCC(Cc2ccccc2)CC1 (stereo not given) | · | · | · | · | · | -78*
CC(C)OCCCn1c(=O)c2ccccc2n2c(-c3cc(Cl)ccc3O)nnc12 | · | · | · | · | · | -20
Cc1cccc(NC(=O)C2CCN(S(=O)(=O)c3cccc4nonc34)CC2)c1 | ? | 8% | 7 | 31% | -5 | -19
COc1cccc(/C=C2\SC(=S)N(CCC(=O)Nc3ccc(O)cc3)C2=O)c1 | ? | ? | 30* | 57% | 47* | 32
Nc1cccc(-c2nc3ccc(N)cc3s2)c1 | 38% | ? | 21* | 72% | 37 | 6
O=c1[nH]c(C2CCN(S(=O)(=O)c3ccc4c(c3)OCCO4)CC2)nc2c1nnn2Cc1ccc(F)cc1 | 7% | -20% | 2 | 1.5µM* | -7 | ?
COC(=O)c1cc(OC)c(OC)cc1NC(=S)Nc1cccc(Cl)c1 | 13µM* | 2% | -2 | 3% | 14 | 26
CC(C)(C)c1ccc(C(=O)NCC(=O)OCC(=O)Nc2ccc3c(c2)OCCO3)cc1 | 52% | 16% | 12* | 32% | 16 | 2
COc1ccc(C(=O)NC(=S)NNC(=O)c2ccc(C)cc2)cc1 | · | ? | · | · | · | -28
COc1ccccc1OCC(=O)Nc1cc(C(F)(F)F)ccc1-n1cncn1 | ? | -8% | · | 9.3µM* | · | -30
COc1ccc(/C=C2\SC(=S)N(CCCC(=O)Nc3ccccn3)C2=O)cc1OC | ? | ? | -2 | ? | -12 | -99*
CCOC(=O)c1cc2c(s1)-c1ccccc1CC2 | 39% | 4% | 37* | 46% | 67* | 94
CSc1ccc(CNc2nnnn2C)cc1 | -25% | 4% | -6 | 16% | -15 | -81*
COc1ccc(Nc2c(-c3ccsc3)nc3nc(C)cc(C)n23)cc1 | · | · | · | · | · | 8
COc1ccc2c(CNCc3cccs3)c(C(=O)O)n(Cc3ccc(C)cc3)c2c1 | · | · | · | · | · | 8

Screening results (PubChem BioAssay)
